The whole screen tested about 5,500 compounds, of which about 2,000 (36%) were called active. Roughly 18% stayed inconclusive and do not appear here. Cut-off read from the data, not from the text of the source: active = normalized growth mostly below about 0.91 (no sharp cut-off); inconclusive = no clear call, values can overlap the other calls; inactive = mostly above about 0.92. The list shows a part of the results.
Experiment: chemical genetic growth profiling, strain panel (AID 1159580);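 note: tested at 20 µM; growth read once vehicle control cultures reached saturation at 30 °C; 1 = growth at the plate median or of vehicle wells; lower values mean less growth of the strain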
Details: growth OD

Measured: normalized growth

CC(=O)OCC(OC(C)=O)C(OC(C)=O)C(OC(C)=O)C(OC(C)=O)C(COC(C)=O)OC(C)=O (stereo not given)
inactive: S. cerevisiae deletion strains, locus YAL021C, strain ccr4, hits give low values 0.998 | S. cerevisiae deletion strains, locus YAL026C, strain drs2, hits give low values 0.993 | S. cerevisiae deletion strains, locus YAL030W, strain snc1, hits give low values 0.994 | S. cerevisiae deletion strains, locus YBL061C, strain skt5, hits give low values 0.985 | S. cerevisiae deletion strains, locus YBR009C, strain hhf1, hits give low values 0.994 | S. cerevisiae deletion strains, locus YBR021W, strain FUR4, hits give low values 1.01 | S. cerevisiae deletion strains, locus YBR023C, strain chs3, hits give low values 0.99 | S. cerevisiae deletion strains, locus YBR171W, strain sec66, hits give low values 0.985 | S. cerevisiae deletion strains, locus YBR229C, strain ROT2, hits give low values 0.996 | S. cerevisiae deletion strains, locus YBR231C, strain swc5, hits give low values 0.989 | S. cerevisiae deletion strains, locus YBR279W, strain paf1, hits give low values 0.994 | S. cerevisiae deletion strains, locus YCL011C, strain gbp2, hits give low values 0.996 | S. cerevisiae deletion strains, locus YCL016C, strain dcc1, hits give low values 0.994 | S. cerevisiae deletion strains, locus YCL029C, strain bik1, hits give low values 0.984 | S. cerevisiae deletion strains, locus YCL061C, strain MRC1, hits give low values 0.992 | S. cerevisiae deletion strains, locus YCL069W, strain vba3, hits give low values 0.999 | S. cerevisiae deletion strains, locus YCR088W, strain abp1, hits give low values 0.991 | S. cerevisiae deletion strains, locus YDL005C, strain med2, hits give low values 0.989 | S. cerevisiae deletion strains, locus YDL035C, strain GPR1, hits give low values 1.07 | S. cerevisiae deletion strains, locus YDL040C, strain nat1, hits give low values 0.98 | S. cerevisiae deletion strains, locus YDL074C, strain BRE1, hits give low values 1.09 | S. cerevisiae deletion strains, locus YDL101C, strain DUN1, hits give low values 1 | S. cerevisiae deletion strains, locus YDL185W, strain tfp1, hits give low values 0.991 | S. cerevisiae deletion strains, locus YDL192W, strain arf1, hits give low values 1.02 | S. cerevisiae deletion strains, locus YDR001C, strain nth1, hits give low values 0.99 | S. cerevisiae deletion strains, locus YDR069C, strain doa4, hits give low values 0.986 | S. cerevisiae deletion strains, locus YDR101C, strain arx1, hits give low values 1.01 | S. cerevisiae deletion strains, locus YDR137W, strain rgp1, hits give low values 1.01 | S. cerevisiae deletion strains, locus YDR150W, strain NUM1, hits give low values 1.01 | S. cerevisiae deletion strains, locus YDR159W, strain sac3, hits give low values 0.979 | S. cerevisiae deletion strains, locus YDR162C, strain NBP2, hits give low values 1.03 | S. cerevisiae deletion strains, locus YDR195W, strain ref2 0.943 | S. cerevisiae deletion strains, locus YDR297W, strain sur2, hits give low values 0.992 | S. cerevisiae deletion strains, locus YDR318W, strain mcm21, hits give low values 0.999 | S. cerevisiae deletion strains, locus YDR334W, strain swr1, hits give low values 0.983 | S. cerevisiae deletion strains, locus YDR335W, strain msn5, hits give low values 0.986 | S. cerevisiae deletion strains, locus YDR388W, hits give low values 0.983 | S. cerevisiae deletion strains, locus YDR392W, strain spt3, hits give low values 0.99 | S. cerevisiae deletion strains, locus YDR502C, strain sam2, hits give low values 0.998 | S. cerevisiae deletion strains, locus YEL003W, strain gim4, hits give low values 0.993 | S. cerevisiae deletion strains, locus YEL037C, strain rad23, hits give low values 0.989 | S. cerevisiae deletion strains, locus YEL061C, strain CIN8 (second series), hits give low values 0.979 | S. cerevisiae deletion strains, locus YER015W, strain faa2, hits give low values 0.992 | S. cerevisiae deletion strains, locus YER016W, strain bim1, hits give low values 0.988 | S. cerevisiae deletion strains, locus YER110C, hits give low values 0.963 | S. cerevisiae deletion strains, locus YER111C, strain swi4, hits give low values 0.985 | S. cerevisiae deletion strains, locus YER155C, strain BEM2 (second series), hits give low values 0.981 | S. cerevisiae deletion strains, locus YER155C, strain BEM2, hits give low values 0.972 | S. cerevisiae deletion strains, locus YER167W, strain BCK2, hits give low values 1.01 | S. cerevisiae deletion strains, locus YFR010W, strain ubp6, hits give low values 0.989 | S. cerevisiae deletion strains, locus YGL078C, strain dbp3, hits give low values 0.976 | S. cerevisiae deletion strains, locus YGL086W, strain mad1, hits give low values 1 | S. cerevisiae deletion strains, locus YGL167C, strain pmr1, hits give low values 0.998 | S. cerevisiae deletion strains, locus YGL173C, strain kem1, hits give low values 0.991 | S. cerevisiae deletion strains, locus YGL227W, strain vid30, hits give low values 0.99 | S. cerevisiae deletion strains, locus YGL240W, strain doc1, hits give low values 0.998 | S. cerevisiae deletion strains, locus YGL248W, strain PDE1, hits give low values 1.03 | S. cerevisiae deletion strains, locus YGL253W, strain hxk2, hits give low values 0.984 | S. cerevisiae deletion strains, locus YGR078C, strain PAC10, hits give low values 1.02 | S. cerevisiae deletion strains, locus YGR135W, strain pre9, hits give low values 0.964 | S. cerevisiae deletion strains, locus YGR252W, strain gcn5, hits give low values 0.996 | S. cerevisiae deletion strains, locus YHR013C, strain ard1, hits give low values 0.964 | S. cerevisiae deletion strains, locus YHR027C, strain rpn1, hits give low values 0.995 | S. cerevisiae deletion strains, locus YHR030C, strain SLT2, hits give low values 1.01 | S. cerevisiae deletion strains, locus YHR079C, strain IRE1 (second series), hits give low values 0.987 | S. cerevisiae deletion strains, locus YHR094C, strain hxt1, hits give low values 0.987 | S. cerevisiae deletion strains, locus YHR129C, strain ARP1, hits give low values 1 | S. cerevisiae deletion strains, locus YHR142W, strain chs7, hits give low values 0.983 | S. cerevisiae deletion strains, locus YHR200W, strain rpn10, hits give low values 0.986 | S. cerevisiae deletion strains, locus YIL066C, strain RNR3, hits give low values 1.02 | S. cerevisiae deletion strains, locus YIL073C, strain SPO22, hits give low values 1.06 | S. cerevisiae deletion strains, locus YIL125W, strain kgd1, hits give low values 0.976 | S. cerevisiae deletion strains, locus YIR030C, strain dcg1, hits give low values 0.978 | S. cerevisiae deletion strains, locus YJL092W, strain hpr5, hits give low values 0.998 | S. cerevisiae deletion strains, locus YJL095W, strain BCK1 (second series), hits give low values 0.985 | S. cerevisiae deletion strains, locus YJL095W, strain BCK1, hits give low values 1.05 | S. cerevisiae deletion strains, locus YJL115W, strain asf1, hits give low values 0.975 | S. cerevisiae deletion strains, locus YJL129C, strain trk1, hits give low values 0.988 | S. cerevisiae deletion strains, locus YJL134W, strain LCB3, hits give low values 1 | S. cerevisiae deletion strains, locus YJL154C, strain vps35, hits give low values 0.986 | S. cerevisiae deletion strains, locus YJL164C, strain tpk1, hits give low values 0.986 | S. cerevisiae deletion strains, locus YJL166W, strain qcr8, hits give low values 0.993 | S. cerevisiae deletion strains, locus YJL168C, strain set2, hits give low values 0.98 | S. cerevisiae deletion strains, locus YJL187C, strain SWE1 (second series), hits give low values 1.02 | S. cerevisiae deletion strains, locus YJL187C, strain SWE1, hits give low values 1 | S. cerevisiae deletion strains, locus YJR043C, strain POL32, hits give low values 1.07 | S. cerevisiae deletion strains, locus YKL009W, strain mrt4, hits give low values 1.01 | S. cerevisiae deletion strains, locus YKL068W, hits give low values 0.995 | S. cerevisiae deletion strains, locus YKL085W, strain MDH1 (second series), hits give low values 0.992 | S. cerevisiae deletion strains, locus YKL085W, strain MDH1, hits give low values 0.992 | S. cerevisiae deletion strains, locus YKL160W, strain elf1, hits give low values 0.997 | S. cerevisiae deletion strains, locus YKR001C, strain vps1, hits give low values 1.04 | S. cerevisiae deletion strains, locus YKR026C, strain gcn3, hits give low values 0.999 | S. cerevisiae deletion strains, locus YKR091W, strain srl3, hits give low values 0.991 | S. cerevisiae deletion strains, locus YLL001W, strain dnm1, hits give low values 0.989 | S. cerevisiae deletion strains, locus YLL026W, hits give low values 0.994 | S. cerevisiae deletion strains, locus YLL041C, strain sdh2, hits give low values 0.995 | S. cerevisiae deletion strains, locus YLR027C, strain aat2, hits give low values 0.995 | S. cerevisiae deletion strains, locus YLR039C, strain RIC1, hits give low values 1.2 | S. cerevisiae deletion strains, locus YLR058C, strain SHM2, hits give low values 1.02 | S. cerevisiae deletion strains, locus YLR102C, strain apc9, hits give low values 0.975 | S. cerevisiae deletion strains, locus YLR221C, strain rsa3, hits give low values 0.999 | S. cerevisiae deletion strains, locus YLR258W, strain gsy2, hits give low values 0.994 | S. cerevisiae deletion strains, locus YLR262C, strain YPT6 (second series), hits give low values 1.01 | S. cerevisiae deletion strains, locus YLR268W, strain sec22, hits give low values 1.04 | S. cerevisiae deletion strains, locus YLR320W, strain mms22, hits give low values 0.992 | S. cerevisiae deletion strains, locus YLR330W, strain CHS5, hits give low values 1 | S. cerevisiae deletion strains, locus YLR342W, strain FKS1, hits give low values 0.987 | S. cerevisiae deletion strains, locus YLR357W, strain rsc2, hits give low values 0.982 | S. cerevisiae deletion strains, locus YLR370C, strain arc18, hits give low values 0.99 | S. cerevisiae deletion strains, locus YLR371W, strain rom2, hits give low values 0.989 | S. cerevisiae deletion strains, locus YLR384C, strain iki3, hits give low values 1 | S. cerevisiae deletion strains, locus YLR418C, strain cdc73, hits give low values 1.01 | S. cerevisiae deletion strains, locus YML016C, strain PPZ1, hits give low values 1.01 | S. cerevisiae deletion strains, locus YML032C, strain rad52, hits give low values 0.993 | S. cerevisiae deletion strains, locus YML120C, strain ndi1, hits give low values 0.985 | S. cerevisiae deletion strains, locus YML124C, strain tub3, hits give low values 0.99 | S. cerevisiae deletion strains, locus YMR058W, strain fet3, hits give low values 0.994 | S. cerevisiae deletion strains, locus YMR078C, strain ctf18, hits give low values 0.981 | S. cerevisiae deletion strains, locus YMR125W, strain sto1, hits give low values 0.975 | S. cerevisiae deletion strains, locus YMR129W, hits give low values 0.991 | S. cerevisiae deletion strains, locus YMR205C, strain PFK2, hits give low values 0.985 | S. cerevisiae deletion strains, locus YMR223W, strain ubp8, hits give low values 0.993 | S. cerevisiae deletion strains, locus YMR231W, strain pep5, hits give low values 1 | S. cerevisiae deletion strains, locus YMR307W, strain GAS1, hits give low values 1.09 | S. cerevisiae deletion strains, locus YNL067W, strain RPL9B, hits give low values 1.01 | S. cerevisiae deletion strains, locus YNL071W, strain lat1, hits give low values 0.99 | S. cerevisiae deletion strains, locus YNL128W, strain TEP1, hits give low values 1 | S. cerevisiae deletion strains, locus YNL209W, strain ssb2, hits give low values 0.998 | S. cerevisiae deletion strains, locus YNL233W, strain BNI4, hits give low values 1.03 | S. cerevisiae deletion strains, locus YNL248C, strain rpa49, hits give low values 1.01 | S. cerevisiae deletion strains, locus YNL250W, strain rad50, hits give low values 0.978 | S. cerevisiae deletion strains, locus YNL271C, strain bni1, hits give low values 0.998 | S. cerevisiae deletion strains, locus YNL298W, strain CLA4, hits give low values 0.987 | S. cerevisiae deletion strains, locus YNL307C, strain MCK1, hits give low values 0.977 | S. cerevisiae deletion strains, locus YNL322C, strain KRE1 (second series), hits give low values 0.993 | S. cerevisiae deletion strains, locus YNR049C, strain mso1, hits give low values 0.975 | S. cerevisiae deletion strains, locus YNR052C, strain pop2, hits give low values 0.962 | S. cerevisiae deletion strains, locus YOL006C, strain TOP1, hits give low values 1.27 | S. cerevisiae deletion strains, locus YOL012C, strain htz1 1.05 | S. cerevisiae deletion strains, locus YOL147C, strain pex11, hits give low values 0.997 | S. cerevisiae deletion strains, locus YOR001W, strain rrp6, hits give low values 0.997 | S. cerevisiae deletion strains, locus YOR061W, strain CKA2, hits give low values 0.997 | S. cerevisiae deletion strains, locus YOR069W, strain VPS5, hits give low values 1.01 | S. cerevisiae deletion strains, locus YOR070C, strain gyp1, hits give low values 0.99 | S. cerevisiae deletion strains, locus YOR080W, strain dia2, hits give low values 0.985 | S. cerevisiae deletion strains, locus YOR083W, strain WHI5, hits give low values 0.995 | S. cerevisiae deletion strains, locus YOR106W, strain vam3, hits give low values 0.989 | S. cerevisiae deletion strains, locus YOR136W, strain idh2, hits give low values 0.973 | S. cerevisiae deletion strains, locus YOR144C, strain elg1, hits give low values 0.975 | S. cerevisiae deletion strains, locus YOR184W, strain ser1, hits give low values 1.06 | S. cerevisiae deletion strains, locus YOR265W, strain rbl2, hits give low values 0.983 | S. cerevisiae deletion strains, locus YOR270C, strain vph1, hits give low values 0.981 | S. cerevisiae deletion strains, locus YOR290C, strain snf2, hits give low values 0.978 | S. cerevisiae deletion strains, locus YOR316C, strain cot1, hits give low values 0.987 | S. cerevisiae deletion strains, locus YPL051W, strain arl3, hits give low values 0.995 | S. cerevisiae deletion strains, locus YPL078C, strain atp4, hits give low values 0.993 | S. cerevisiae deletion strains, locus YPL106C, strain sse1, hits give low values 1.01 | S. cerevisiae deletion strains, locus YPL240C, strain hsp82, hits give low values 0.996 | S. cerevisiae deletion strains, locus YPR119W, strain clb2, hits give low values 0.989 | S. cerevisiae deletion strains, locus YPR141C, strain kar3, hits give low values 0.997 | S. cerevisiae deletion strains, locus YPR163C, strain tif3, hits give low values 0.998 | S. cerevisiae deletion strains, locus YPR167C, strain met16, hits give low values 0.962 | S. cerevisiae deletion strains, strain wtn01, hits give low values 1.03 | S. cerevisiae strains, strain wild type, hits give low values 1.04

Source: PubChem BioAssay AID1159580 (chemical genetic matrix, 2015)
